These results are taken from PubChem BioAssay.

Active and inactive are the calls of the source. Unless noted, how the calls were made is not given here.

The subject of experiment [1] is XIP peptide (Xip251-270) binding. Nature of the experiment: small-molecule binders of XIP peptide, primary screen, biochemical, small-molecule microarray, fluorescence 635/667 nm, 0.1 µg/mL protein (AID 1182). Conditions: fluorescent protein binding, 635 nm, higher = more signal, called active from +8 up or from −8 down.
The next experiment has as its system XIP peptide (Xip251-270). Nature of the experiment: small-molecule binders of XIP peptide, primary screen, biochemical, small-molecule microarray, fluorescence 635/667 nm, 0.5 µg/mL protein (AID 1183). Conditions: small-molecule microarray binding, fluorescence 635 nm; higher = more signal.
The nature of experiment [2]: Plasmodium falciparum growth inhibition, primary screen, strain 3D7, DAPI fluorescence, 100 nL (AID 1184).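 Further: parasites grown inside human red blood cells in medium with human serum.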 The settings on record: P. falciparum 3D7 growth, 3 d, higher = more signal.
Experiment [3] addresses Homeobox protein Hox-A13 (Mus musculus) (UniProt Q62424). Nature of the experiment: inhibitors of HoxA13-DNA binding, primary screen, biochemical, fluorescence polarization, labeled oligonucleotide (AID 1185). The settings on record: 15 min, higher = more signal, called active from +8 up or from −8 down.
A short description of experiment [4]: inhibitors of hydroxyurea-induced Chk1 phosphorylation, primary screen, imaging, HeLa, phospho-Chk1 antibody, percent positive cells (AID 1186). Conditions: hydroxyurea-induced phospho-Chk1 immunofluorescence imaging, higher = more signal.
Experiment [5] in a line: inhibitors of hydroxyurea-induced Chk1 phosphorylation, primary screen, imaging, HeLa, phospho-Chk1 nuclear intensity (AID 1187). The settings on record: hydroxyurea-induced phospho-Chk1 immunofluorescence imaging, higher = more signal.

Homeobox protein Hox-A13 (Mus musculus), sequence (Q62424 whole entry, looked up): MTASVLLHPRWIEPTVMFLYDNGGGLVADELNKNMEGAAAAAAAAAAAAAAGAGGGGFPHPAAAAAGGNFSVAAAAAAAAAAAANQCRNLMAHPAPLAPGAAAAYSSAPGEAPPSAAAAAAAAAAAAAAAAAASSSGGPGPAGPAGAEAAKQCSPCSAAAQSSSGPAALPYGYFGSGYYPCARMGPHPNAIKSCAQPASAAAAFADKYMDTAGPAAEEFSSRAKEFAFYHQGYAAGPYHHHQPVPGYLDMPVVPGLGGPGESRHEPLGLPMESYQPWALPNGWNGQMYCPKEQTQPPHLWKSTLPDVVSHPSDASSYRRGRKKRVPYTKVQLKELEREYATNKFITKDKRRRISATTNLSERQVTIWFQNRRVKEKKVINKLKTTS

On to `NC(=O)[C@@H]1[C@H]2C(=O)O[C@H](c3ccccc3)[C@H](c3ccccc3)N2[C@H](c2ccccc2OCCO)[C@@]12C(=O)Nc1ccc(C#CCCO)cc12`, for which the composite z-score in experiment [1] is 0.585 (inactive); in the experiment on XIP peptide (Xip251-270) it was 0.588. For the same molecule, the z-score is 0.291 in experiment [2], -5.7 (inactive) in experiment [3], -0.266 (inactive) in experiment [4] and -0.161 (inactive) in experiment [5].
Regarding `CCOC(=O)C[C@H]1[C@H](OC(=O)Cc2ccc3c(c2)OCO3)[C@@H](NC(=O)c2ccccc2)c2cc(OCCCO)ccc2N1C(=O)c1ccccc1`, the composite z-score is -0.0294 (inactive) in experiment [1] and 0.643 in the experiment with XIP peptide (Xip251-270). For the same molecule, the z-score in experiment [2] was -0.385; in experiment [3] it was -3.12 (inactive); in experiment [4], -0.454 (inactive); in experiment [5], -0.342 (inactive).
For `[N-]=[N+]=NCc1ccccc1[C@H]1OC(c2ccc(OCCCO)cc2)=N[C@@]1(Cc1ccccc1N=[N+]=[N-])C(=O)N1CCCCC1`, the composite z-score is 0.538 (inactive) in experiment [1] and 0.831 with XIP peptide (Xip251-270). Further, the z-score is -2.15 in experiment [2], -0.972 (inactive) in experiment [3], -0.335 (inactive) in experiment [4] and -0.35 (inactive) in experiment [5].
As to `O=C1O[C@H](c2ccccc2)[C@H](c2ccccc2)N2[C@H]1[C@@H](C(=O)N1CCCCCCC1)[C@]1(C(=O)Nc3ccccc31)[C@H]2c1ccc(O)cc1`, the composite z-score is 4.72 (inactive) in experiment [1] and 0.943 with XIP peptide (Xip251-270). In addition, the z-score was 0.61 in experiment [2], 2.7 (inactive) in experiment [3], 0.323 (inactive) in experiment [4] and 0.725 (inactive) in experiment [5].
For `CC(C)c1ccc(NN2C(C(O)c3ccccn3)C=CC3C(=O)N(c4ccccc4)C(=O)C32)cc1` (stereo unspecified), the composite z-score in experiment [1] is 1.17 (inactive); in the experiment on XIP peptide (Xip251-270), 0.69. In addition, the z-score was -0.723 in experiment [2], -4.86 (inactive) in experiment [3], 0.236 (inactive) in experiment [4] and 0.375 (inactive) in experiment [5].
With `O=C1CSC(c2cccc([N+](=O)[O-])c2)N1c1ccccc1` (stereo unspecified), the composite z-score in experiment [1] was 0.0504 (inactive); with XIP peptide (Xip251-270) it was 0.143. Further, the z-score in experiment [2] is 0.464; in experiment [3] it was 1.07 (inactive); in experiment [4], 0.0304 (inactive); in experiment [5] it was -0.174 (inactive).
With `O=C1N(Cc2ccccc2)c2ccccc2[C@H]2OC(c3ccc(OCCCO)cc3)=N[C@@]12CCS(=O)(=O)c1ccccc1`, the composite z-score in experiment [1] was 0.0535 (inactive); in the experiment on XIP peptide (Xip251-270), 0.371. In addition, the z-score in experiment [2] was -2.56; in experiment [3], -1.54 (inactive); in experiment [4] it was -0.103 (inactive); in experiment [5], -0.0726 (inactive).
Consider `COc1cc2c(cc1OC)CN(C(=O)[C@@H]1[C@H]3C(=O)O[C@H](c4ccccc4)[C@H](c4ccccc4)N3[C@H](c3ccc(O)cc3)[C@@]13C(=O)Nc1ccc(C#CCNC(N)=O)cc13)CC2`, for which the composite z-score in experiment [1] was 0.503 (inactive); in the experiment on XIP peptide (Xip251-270), -0.0161. The z-score is -0.656 in experiment [2], -1.67 (inactive) in experiment [3], 0.259 (inactive) in experiment [4] and 0.278 (inactive) in experiment [5].
`CN(C)CCCNC(=O)[C@@]1(Cc2ccccc2I)c2ccccc2C(=O)N(Cc2ccccc2Cl)[C@H]1c1ccc(CO)cc1`: the composite z-score was 0.191 (inactive) in experiment [1] and 0.774 with XIP peptide (Xip251-270). For the same molecule, the z-score in experiment [2] is -2.21; in experiment [3], -0.316 (inactive); in experiment [4], -0.022 (inactive); in experiment [5] it was -0.461 (inactive).
Take `O=C1C2C=CC(C(O)c3ccccn3)N(Nc3ccccc3)C2C(=O)N1c1ccccc1` (stereo unspecified): the figures for the composite z-score (in experiment [1]; with XIP peptide (Xip251-270)) were 0.099 (inactive) and 0.116, respectively. In addition, the z-score was -0.244 in experiment [2], -1.65 (inactive) in experiment [3], -0.849 (inactive) in experiment [4] and -0.791 (inactive) in experiment [5].
`CCCCC(=C=CC[C@H](O)c1ccccc1OCCO)C[C@H](O)c1ccccn1`: the values for the composite z-score (in experiment [1]; in the experiment on XIP peptide (Xip251-270)) were 0.418 (inactive) and 0.318, respectively. Moreover, the z-score is -0.966 in experiment [2], -3.35 (inactive) in experiment [3], 0.305 (inactive) in experiment [4] and 0.113 (inactive) in experiment [5].
For `CCCC=C(CCC)[C@@H](NC(=O)Cc1ccccc1)c1ccc(C(=O)OC)cc1`, the composite z-score in experiment [1] is 0.349 (inactive); in the experiment on XIP peptide (Xip251-270), 0.34. Also, the z-score in experiment [2] is -0.958; in experiment [3], -1.93 (inactive); in experiment [4] it was 0.374 (inactive); in experiment [5], -0.309 (inactive).
As for `O=C(O)[C@@]1(Cc2ccccc2)COC(c2ccc(OCCCO)cc2)=N1`, the figures for the composite z-score (in experiment [1]; in the experiment with XIP peptide (Xip251-270)) were -0.781 (inactive) and -0.486, respectively. Moreover, the z-score is -0.0272 in experiment [2], -1.29 (inactive) in experiment [3], -0.0393 (inactive) in experiment [4] and 0.204 (inactive) in experiment [5].
Take `C=CC[C@]1(C(=O)NCC(O)CO)N=C(c2ccc(OCCCO)cc2)O[C@H]1c1ccccc1N=[N+]=[N-]` (stereo partly specified): the figures for the composite z-score (in experiment [1]; in the experiment on XIP peptide (Xip251-270)) were 2.54 (inactive) and 0.159, respectively. In addition, the z-score in experiment [2] was -2.3; in experiment [3] it was -3.71 (inactive); in experiment [4], -0.353 (inactive); in experiment [5], -0.236 (inactive).
For the molecule `C=CCOC(=O)[C@@H]1[C@H]2C(=O)O[C@H](c3ccccc3)[C@H](c3ccccc3)N2[C@H](c2ccc(OCCOC(=O)[C@H]3C[C@H]4C(=O)N[C@@H](Cc5ccccc5)C(=O)N4[C@H]3c3cccc(OCCO)c3)cc2)[C@@]12C(=O)Nc1ccc(I)cc12`, the composite z-score in experiment [1] was 2.12 (inactive); with XIP peptide (Xip251-270) it was 0.813. Also, the z-score in experiment [2] was 0.143; in experiment [3], 6.79 (inactive); in experiment [4], -0.173 (inactive); in experiment [5], 0.0575 (inactive).
On to `Cc1ccc(N2C(=O)c3ccccc3[C@](C)(C(=O)NC(C)C)[C@@H]2c2ccc(CO)cc2)nc1`, for which the composite z-score in experiment [1] is -0.224 (inactive); in the experiment with XIP peptide (Xip251-270), 0.677. In addition, the z-score in experiment [2] was -0.736; in experiment [3], -0.858 (inactive); in experiment [4], 0.0932 (inactive); in experiment [5] it was 0.205 (inactive).
Take `C#CCNS(=O)(=O)N(C)C`: the composite z-score in experiment [1] is 0.153 (inactive); in the experiment on XIP peptide (Xip251-270), 0.0198. For the same molecule, the z-score is -0.265 in experiment [2], -0.146 (inactive) in experiment [3], -0.271 (inactive) in experiment [4] and 0.0602 (inactive) in experiment [5].
Consider `COC(=O)C(CC#Cc1ccc2c(c1)[C@]1(C(=O)N2)[C@H](c2ccc(OCCO)cc2)N2[C@H](c3ccccc3)[C@H](c3ccccc3)OC(=O)[C@H]2[C@@H]1C(=O)O)C(=O)OC`, for which the values for the composite z-score (in experiment [1]; in the experiment on XIP peptide (Xip251-270)) were 0.817 (inactive) and 0.862, respectively. The z-score was 0.663 in experiment [2], -5.67 (inactive) in experiment [3], 0.0445 (inactive) in experiment [4] and 0.436 (inactive) in experiment [5].
`CN(C)CCCC[C@@H]1NC(=O)[C@H]2C[C@@H](C(=O)NCCCCCCNC(=O)CS)[C@@H](c3ccc(O)cc3)N2C1=O`: the composite z-score was 1.44 (inactive) in experiment [1] and 0.868 in the experiment with XIP peptide (Xip251-270). Further, the z-score in experiment [2] was 0.323; in experiment [3], -2.87 (inactive); in experiment [4], -0.346 (inactive); in experiment [5], 0.128 (inactive).
Regarding `C=C(C)[C@@H]1CC=C(C(O)C2C=CC3C(=O)N(C4CCCCC4)C(=O)C3N2Nc2ccc(OC)cc2)CC1` (stereo partly specified), the composite z-score in experiment [1] was 0.376 (inactive); in the experiment on XIP peptide (Xip251-270), 0.505. Further, the z-score in experiment [2] is -0.409; in experiment [3], -3.47 (inactive); in experiment [4], -0.385 (inactive); in experiment [5], -0.393 (inactive).
`[N-]=[N+]=NCc1ccccc1C[C@]1(C(=O)NCCN2CCOCC2)N=C(c2ccc(OCCCO)cc2)O[C@H]1c1ccccc1`: the composite z-score in experiment [1] is 0.786 (inactive); with XIP peptide (Xip251-270), 0.817. In addition, the z-score in experiment [2] is -2.42; in experiment [3] it was -6.23 (inactive); in experiment [4] it was 0.0479 (inactive); in experiment [5], 0.228 (inactive).
